SMILES strings stand for the structures. For some of these results: Potency and affinity values are given separately.

Holding throughout (design): scale not given: direction of the effect not stated beside the values
Test [1] concerns the target Protein translocase subunit SecA (Escherichia coli (strain K12)) (UniProt P10408). Description: Assay to Identify E. coli SecA ATPase Inhibitors. The test is classed as functional. To be noted: 30 µM.
For test [2], the target named is T1, Ubiquitin-activating enzyme e1, putative (Leishmania donovani (strain BPK282A1)) (UniProt E9BSI1).
T1 sequence (whole entry): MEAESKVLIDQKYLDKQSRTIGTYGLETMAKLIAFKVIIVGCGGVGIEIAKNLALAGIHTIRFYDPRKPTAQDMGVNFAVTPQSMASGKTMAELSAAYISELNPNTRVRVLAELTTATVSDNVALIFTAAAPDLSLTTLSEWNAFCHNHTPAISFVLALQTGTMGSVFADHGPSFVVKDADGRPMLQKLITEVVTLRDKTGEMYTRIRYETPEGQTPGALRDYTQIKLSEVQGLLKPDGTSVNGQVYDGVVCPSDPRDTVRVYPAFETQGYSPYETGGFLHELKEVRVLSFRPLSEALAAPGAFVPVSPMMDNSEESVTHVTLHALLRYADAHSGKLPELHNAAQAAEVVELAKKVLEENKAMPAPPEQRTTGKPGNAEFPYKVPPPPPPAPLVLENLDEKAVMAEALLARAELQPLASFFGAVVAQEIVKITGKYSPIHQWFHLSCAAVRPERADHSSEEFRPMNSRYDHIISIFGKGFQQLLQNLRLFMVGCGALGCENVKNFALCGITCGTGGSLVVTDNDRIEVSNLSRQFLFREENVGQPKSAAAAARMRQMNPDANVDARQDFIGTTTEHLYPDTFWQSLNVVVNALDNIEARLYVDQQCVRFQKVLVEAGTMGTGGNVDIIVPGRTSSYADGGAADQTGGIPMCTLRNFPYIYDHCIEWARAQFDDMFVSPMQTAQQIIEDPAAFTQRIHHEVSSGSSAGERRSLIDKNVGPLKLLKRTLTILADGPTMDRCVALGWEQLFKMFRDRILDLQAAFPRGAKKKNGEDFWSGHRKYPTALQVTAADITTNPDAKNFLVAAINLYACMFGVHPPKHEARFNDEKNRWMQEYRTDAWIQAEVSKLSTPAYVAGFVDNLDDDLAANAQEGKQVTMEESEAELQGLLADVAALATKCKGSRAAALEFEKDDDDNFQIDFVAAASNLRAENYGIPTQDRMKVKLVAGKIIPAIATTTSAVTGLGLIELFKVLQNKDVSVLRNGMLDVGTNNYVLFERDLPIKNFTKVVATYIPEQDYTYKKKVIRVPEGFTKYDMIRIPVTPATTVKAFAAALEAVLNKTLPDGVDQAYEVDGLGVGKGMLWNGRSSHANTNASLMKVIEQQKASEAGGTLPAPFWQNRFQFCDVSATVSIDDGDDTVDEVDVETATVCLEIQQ
In words: Leishmania donovani Ubiquitin Activating Enzyme (LdE1). As to conditions: 30 µM. The test is classed as functional.

The target in test [3] is AMP-activated protein kinase, AMPK (Homo sapiens) (UniProt P54646+O43741+P54619+Q9UGJ0+Q9Y478+Q13131+Q9UGI9). In words: AMP-dependent Kinase enzyme assay. An in vitro enzyme assay that detects ADP turnover that is directly proportional to AMPK activity. This uses naive AMPK that is activated during the assay with MK-8722. The test is classed as functional. As to conditions: 30 µM.

Test [4] addresses Sialic acid-binding Ig-like lectin 9 (Homo sapiens) (UniProt Q9Y336). Description: Hs-Siglec9 ALPHAscreen SOP 20170721. To be noted: 10 µM. Background: Alpha assays give light when donor and acceptor beads are brought close together.
The subject of another test is Trypanosoma cruzi. In words: Trypanosoma cruzi phosphomannomutase and mannose-1-phosphate guanylyltransferase assay. The test is classed as functional. To be noted: 10 µM.
Test [5] deals with T2, Arginase-2, mitochondrial (Homo sapiens) (UniProt P78540).
T2 sequence (whole entry): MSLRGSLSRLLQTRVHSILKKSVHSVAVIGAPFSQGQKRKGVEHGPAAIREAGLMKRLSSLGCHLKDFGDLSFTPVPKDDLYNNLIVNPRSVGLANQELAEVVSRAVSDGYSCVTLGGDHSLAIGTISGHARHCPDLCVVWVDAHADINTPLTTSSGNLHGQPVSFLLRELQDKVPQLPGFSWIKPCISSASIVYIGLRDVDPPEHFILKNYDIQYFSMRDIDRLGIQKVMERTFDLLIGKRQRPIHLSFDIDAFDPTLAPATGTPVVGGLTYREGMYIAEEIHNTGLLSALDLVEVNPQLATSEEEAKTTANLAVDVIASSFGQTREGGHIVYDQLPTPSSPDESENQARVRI
Description: in vitro enzyme assay to detect the production of urea directly proportional to the activity of Arginase II. Further: in the data most compounds retested in dose-response had high values. The test is classed as functional. As to conditions: 33.3 µM.

In test [6] the target is T3, Proteasome subunit beta (Trypanosoma cruzi) (UniProt O96673).
T3 sequence (whole entry): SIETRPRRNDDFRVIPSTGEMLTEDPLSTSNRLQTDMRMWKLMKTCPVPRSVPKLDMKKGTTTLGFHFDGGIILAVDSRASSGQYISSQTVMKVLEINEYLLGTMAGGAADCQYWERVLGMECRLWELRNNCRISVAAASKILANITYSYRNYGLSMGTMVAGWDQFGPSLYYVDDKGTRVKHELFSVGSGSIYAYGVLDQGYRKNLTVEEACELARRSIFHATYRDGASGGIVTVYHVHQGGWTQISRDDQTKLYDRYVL
Description: Trypanosoma cruzi proteasome chymotrypsin-like activity (TcProtChymo) assay. Further: in the data most compounds retested in dose-response had high values. As to conditions: 9.37 µM. The class given is functional.

The species entered for a further test is Homo sapiens. Description: To identify inhibition of the IFN signalling (Jak-Stat) pathway via expression of an eGFP reporter gene under the control of an IFN-stimulated response element (ISRE) containing MxA promoter. The class given is functional. To be noted: 30 µM.
Test [7] concerns the target T4, Tyrosyl-tRNA synthetase, putative (Trypanosoma cruzi (strain CL Brener)) (UniProt Q4DSP6).
T4 sequence (whole entry): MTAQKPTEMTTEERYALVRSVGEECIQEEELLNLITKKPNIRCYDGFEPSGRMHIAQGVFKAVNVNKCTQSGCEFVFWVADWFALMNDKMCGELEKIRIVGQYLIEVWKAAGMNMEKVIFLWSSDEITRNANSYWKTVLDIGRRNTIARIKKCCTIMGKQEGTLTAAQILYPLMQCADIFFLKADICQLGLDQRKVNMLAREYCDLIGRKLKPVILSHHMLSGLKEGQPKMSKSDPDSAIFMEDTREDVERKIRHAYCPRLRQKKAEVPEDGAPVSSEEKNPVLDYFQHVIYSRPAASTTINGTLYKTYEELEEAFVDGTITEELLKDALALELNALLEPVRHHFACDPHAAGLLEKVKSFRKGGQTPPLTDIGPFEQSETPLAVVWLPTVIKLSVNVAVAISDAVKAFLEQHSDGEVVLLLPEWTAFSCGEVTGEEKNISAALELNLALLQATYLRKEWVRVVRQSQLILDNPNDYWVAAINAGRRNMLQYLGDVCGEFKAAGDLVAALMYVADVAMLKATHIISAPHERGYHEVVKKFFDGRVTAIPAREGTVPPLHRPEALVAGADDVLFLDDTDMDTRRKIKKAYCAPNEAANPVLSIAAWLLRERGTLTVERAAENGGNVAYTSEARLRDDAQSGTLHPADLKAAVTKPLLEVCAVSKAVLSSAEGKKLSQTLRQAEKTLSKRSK
Description: Trypanosoma cruzi tyrosyl tRNA synthetase (TcYRS) _High Tyrosine SOP. Further: in the data most compounds retested in dose-response had high values. To be noted: 30 µM. The test is classed as functional.

Test [8] addresses T4, Tyrosyl-tRNA synthetase, putative (Trypanosoma cruzi (strain CL Brener)). Description: Trypanosoma cruzi tyrosyl tRNA synthetase (TcYRS) SOP. The class given is functional. As to conditions: 30 µM.
The target in test [9] is Chromo domain-containing protein 1 (Saccharomyces cerevisiae (strain ATCC 204508 / S288c) (Baker's yeast)) (UniProt P32657). In words: ScCHD-1 Enzyme Inhibition Assay. Further: in the data most compounds retested in dose-response had high values. The class given is functional. To be noted: 30 µM.
Chain of Chromo domain-containing protein 1 (Saccharomyces cerevisiae (strain ATCC 204508 / S288c) (Baker's yeast)) (P32657 whole entry, the tested form may be a part): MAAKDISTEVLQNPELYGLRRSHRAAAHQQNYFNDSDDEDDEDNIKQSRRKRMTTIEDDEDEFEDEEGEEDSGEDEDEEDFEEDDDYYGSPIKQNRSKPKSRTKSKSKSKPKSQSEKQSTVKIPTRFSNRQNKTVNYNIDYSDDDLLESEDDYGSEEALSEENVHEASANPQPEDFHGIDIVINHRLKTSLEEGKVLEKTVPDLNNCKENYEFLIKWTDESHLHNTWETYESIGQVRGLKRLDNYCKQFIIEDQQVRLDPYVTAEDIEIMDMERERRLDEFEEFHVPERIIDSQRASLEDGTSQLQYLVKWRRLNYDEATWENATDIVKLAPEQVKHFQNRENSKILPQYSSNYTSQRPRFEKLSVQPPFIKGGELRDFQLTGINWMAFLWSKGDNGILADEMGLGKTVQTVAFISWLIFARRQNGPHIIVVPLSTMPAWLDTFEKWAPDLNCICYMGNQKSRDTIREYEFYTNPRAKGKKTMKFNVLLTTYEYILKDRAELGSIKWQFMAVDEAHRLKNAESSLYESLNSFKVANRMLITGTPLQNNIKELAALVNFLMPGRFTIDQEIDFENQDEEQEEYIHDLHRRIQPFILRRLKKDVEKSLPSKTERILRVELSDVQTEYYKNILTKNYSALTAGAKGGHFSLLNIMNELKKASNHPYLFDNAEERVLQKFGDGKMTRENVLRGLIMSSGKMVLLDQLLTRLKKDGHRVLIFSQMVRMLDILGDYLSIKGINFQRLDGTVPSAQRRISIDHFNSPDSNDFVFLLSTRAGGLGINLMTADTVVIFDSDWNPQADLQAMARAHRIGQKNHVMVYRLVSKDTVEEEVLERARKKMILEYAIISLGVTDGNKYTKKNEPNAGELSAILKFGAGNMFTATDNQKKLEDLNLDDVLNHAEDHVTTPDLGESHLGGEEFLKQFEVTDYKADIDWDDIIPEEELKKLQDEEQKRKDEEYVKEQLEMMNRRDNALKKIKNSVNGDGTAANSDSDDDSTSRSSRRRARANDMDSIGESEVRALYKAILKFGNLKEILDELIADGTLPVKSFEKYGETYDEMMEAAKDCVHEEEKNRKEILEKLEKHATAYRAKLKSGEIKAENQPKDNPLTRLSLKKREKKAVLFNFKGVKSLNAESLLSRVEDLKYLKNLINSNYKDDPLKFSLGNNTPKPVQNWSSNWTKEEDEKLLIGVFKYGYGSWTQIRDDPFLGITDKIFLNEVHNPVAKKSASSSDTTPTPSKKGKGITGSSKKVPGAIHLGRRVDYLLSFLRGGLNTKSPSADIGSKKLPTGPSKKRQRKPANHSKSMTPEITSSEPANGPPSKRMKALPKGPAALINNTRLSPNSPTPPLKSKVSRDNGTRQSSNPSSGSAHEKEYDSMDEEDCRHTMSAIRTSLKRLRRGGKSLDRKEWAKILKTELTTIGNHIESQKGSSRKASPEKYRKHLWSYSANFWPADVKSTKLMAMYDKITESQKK

Chain of Sialic acid-binding Ig-like lectin 9 (Homo sapiens) (Q9Y336 whole entry): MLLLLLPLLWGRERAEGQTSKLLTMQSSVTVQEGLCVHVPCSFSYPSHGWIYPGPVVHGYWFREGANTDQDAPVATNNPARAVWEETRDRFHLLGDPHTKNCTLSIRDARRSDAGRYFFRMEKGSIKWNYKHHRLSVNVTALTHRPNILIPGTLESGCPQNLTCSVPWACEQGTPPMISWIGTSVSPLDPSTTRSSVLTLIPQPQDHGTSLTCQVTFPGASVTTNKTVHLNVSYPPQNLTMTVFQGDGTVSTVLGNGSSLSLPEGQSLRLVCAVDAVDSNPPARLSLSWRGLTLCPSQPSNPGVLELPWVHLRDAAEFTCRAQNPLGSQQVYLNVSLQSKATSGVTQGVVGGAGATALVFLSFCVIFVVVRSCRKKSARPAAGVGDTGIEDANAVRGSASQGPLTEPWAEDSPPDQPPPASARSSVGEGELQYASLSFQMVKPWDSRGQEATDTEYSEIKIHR
Chain of Protein translocase subunit SecA (Escherichia coli (strain K12)) (P10408 whole entry): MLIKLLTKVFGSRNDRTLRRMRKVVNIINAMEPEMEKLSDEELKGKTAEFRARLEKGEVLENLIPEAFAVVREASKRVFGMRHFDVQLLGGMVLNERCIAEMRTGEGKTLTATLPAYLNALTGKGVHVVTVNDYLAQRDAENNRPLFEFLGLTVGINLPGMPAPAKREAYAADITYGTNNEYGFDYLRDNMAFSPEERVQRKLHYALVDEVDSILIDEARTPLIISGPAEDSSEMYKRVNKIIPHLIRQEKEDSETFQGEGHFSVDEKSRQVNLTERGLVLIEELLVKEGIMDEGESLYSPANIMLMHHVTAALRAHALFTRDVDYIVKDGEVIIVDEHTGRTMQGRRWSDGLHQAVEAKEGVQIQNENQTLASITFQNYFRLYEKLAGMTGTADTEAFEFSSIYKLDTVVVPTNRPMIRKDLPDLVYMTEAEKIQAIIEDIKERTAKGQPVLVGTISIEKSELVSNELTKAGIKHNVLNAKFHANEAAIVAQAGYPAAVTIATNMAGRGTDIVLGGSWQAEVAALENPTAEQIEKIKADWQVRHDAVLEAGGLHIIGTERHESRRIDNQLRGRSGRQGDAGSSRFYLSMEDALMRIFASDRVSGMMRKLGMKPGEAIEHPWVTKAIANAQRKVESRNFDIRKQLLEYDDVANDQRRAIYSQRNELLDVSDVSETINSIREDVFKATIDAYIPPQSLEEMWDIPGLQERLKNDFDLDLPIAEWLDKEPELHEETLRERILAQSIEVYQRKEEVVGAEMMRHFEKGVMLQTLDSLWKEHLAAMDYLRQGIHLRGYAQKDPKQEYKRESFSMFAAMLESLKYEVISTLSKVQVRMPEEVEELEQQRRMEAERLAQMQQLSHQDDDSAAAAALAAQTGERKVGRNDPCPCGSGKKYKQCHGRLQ

With `COc1ccc(OCc2nc(C(=O)N3CC(O)C3)co2)cc1`, the Percent Effect in test [1] was -5.91%; in test [2], 5.41%; in [3], 4.37%; in test [4], 4.07%; with Trypanosoma cruzi it was 1.74%; in test [5], 1.43%. In addition, the Percent Effect was 3.28% in test [6]; 2.54% in the test filed under Homo sapiens; 4.76% in [7]; 2.44% in [8]; -0.668% in [9].
With `Cc1cc(C)c2nc(CN3CCOC(CCO)C3)cc(O)c2c1` (stereo unspecified), the Percent Effect in [1] was -2.9%; in test [2], 2.7%; in test [3], -1.47%; in test [4] it was 5.2%; in the test on Trypanosoma cruzi, 0.965%; in test [5] it was -2.38%. In addition, the Percent Effect was 10.3% in [6]; -6.99% in the test listed under Homo sapiens; 4.76% in test [7]; 14.6% in [8]; -1.34% in [9].
Take `CN(Cc1nc(N)c2ccccc2n1)CC1CCCN1c1cccnn1` (stereo unspecified): the Percent Effect is -6.24% in [1]; 5.2% in test [2]; 2.23% in test [3]; -2.05% in test [4]; 11.8% with Trypanosoma cruzi; -2.32% in test [5]. The Percent Effect in [6] was 13.2%; in the test filed under Homo sapiens, -8.77%; in test [7], 6.67%; in test [8], 18.8%; in test [9] it was -22.9%.
Turning to `CC(CN1CCCC1)C(=O)N1CCC(c2nccn2CC2CC2)CC1` (stereo unspecified), the Percent Effect is -4.31% in test [1]; 13.5% in test [2]; -3.47% in test [3]; 27.7% in test [4]; 10.2% in the test on Trypanosoma cruzi; 2.86% in test [5]. Also, the Percent Effect in test [6] was 16.2%; in the test filed under Homo sapiens, 5.41%; in [7] it was 7.94%; in [8], 21.9%; in test [9], -11.2%.
For `Cc1ccc(N2CCCN(C(=O)c3cc(Cl)c[nH]3)CC2)nn1`, the Percent Effect is -3.96% in [1]; -5.48% in test [2]; 4.73% in [3]; 4.6% in test [4]; -3.17% with Trypanosoma cruzi; 3.59% in test [5]. Besides, the Percent Effect in test [6] was 9.33%; in the test listed under Homo sapiens, 2.32%; in test [7] it was 12.5%; in test [8], 23.5%; in test [9], -1.25%.
For the compound `Cc1nn(C)c(C)c1C1CCCN1Cc1nc(-c2ccco2)oc1C` (stereo unspecified), the Percent Effect is -4.35% in test [1]; 18.9% in test [2]; -4.34% in [3]; -6.83% in test [4]; -1.76% in the test on Trypanosoma cruzi; 3.14% in test [5]. The Percent Effect in [6] is 11.3%; in the test listed under Homo sapiens it was 18.9%; in [7], 8.91%; in test [8] it was 13.4%; in [9], -8.93%.
Regarding `CS(=O)(=O)N1Cc2nccn2CC(Cn2ncccc2=O)C1` (stereo unspecified), the Percent Effect in test [1] is -1.2%; in test [2] it was 13.3%; in test [3] it was 3.55%; in [4], 5.03%; in the test on Trypanosoma cruzi it was -5.79%; in [5], -26%. Also, the Percent Effect was 7.18% in [6]; 0.368% in the test filed under Homo sapiens; 3.12% in [7]; 12.5% in test [8]; -4.85% in [9].
In the case of `CCc1nc(CN(C)C2CCN(CCn3cc(C#N)cn3)C2)no1` (stereo unspecified), the Percent Effect was 1.6% in test [1]; 13.5% in test [2]; -2.36% in [3]; -1.05% in test [4]; -7.64% with Trypanosoma cruzi; -13.6% in [5]. Moreover, the Percent Effect in [6] was 17.5%; in the test filed under Homo sapiens, 23.4%; in test [7], 4.43%; in test [8], 6.17%; in [9], -5.98%.
In the case of `Cc1ccc(CN2CCc3ncc(CNS(C)(=O)=O)n3CC2)o1`, the Percent Effect in [1] is -0.0355%; in test [2] it was 8.22%; in test [3] it was -1.38%; in [4] it was 6.78%; in the test with Trypanosoma cruzi, -5.56%; in test [5], -1.6%. Moreover, the Percent Effect is 15.3% in test [6]; 16.8% in the test filed under Homo sapiens; 7.29% in test [7]; 16.1% in test [8]; -0.506% in test [9].
As for `O=C(NCCNc1ccc(C(F)(F)F)cn1)c1cncc(Br)c1`, the Percent Effect is 1.84% in [1]; 15.6% in test [2]; 50.8% in test [3]; -7% in test [4]; -4.8% in the test on Trypanosoma cruzi; 3.58% in [5]. Further, the Percent Effect in test [6] was 12.5%; in the test filed under Homo sapiens it was 27.5%; in [7] it was 13.3%; in test [8] it was 30.6%; in [9], -20.7%.
Consider `CC(C)S(=O)(=O)c1nnc(CCNC(=O)OC(C)(C)C)o1`, for which the Percent Effect was -7.35% in [1]; 4% in test [2]; 2.34% in test [3]; -6.84% in test [4]; -5.3% in the test with Trypanosoma cruzi; -9.33% in test [5]. Also, the Percent Effect in test [6] is 14.1%; in the test filed under Homo sapiens, 17.5%; in test [7], 3.17%; in test [8], 2.56%; in test [9], -8.11%.

The record behind these values is ChEMBL document CHEMBL3988442, “University of Dundee, Small-Polar-MMV Screening Library” (2021).
